TIM10 inh: growth inhibitors of isogenic TIM10 control yeast, primary screen, counter-screen for tim10-1 yeast inhibitor project, luminescence, uHTS; AID 463195, 2010; inhibition, % at 10 µM; S. cerevisiae TIM10 strain growth, BacTiter-Glo luminescence, 24 h; 330,000 tested, 1.4% active;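 active = inhibition of 40% or more at the single tested concentration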;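 also: wild-type TIM10 isogenic control strain grown at permissive 25 °C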
tim10-1 inh: growth inhibitors of tim10-1 mutant yeast, primary screen, luminescence, uHTS | 330,000 tested, 2.2% active | AID 463190, 2010 | S. cerevisiae tim10-1 ts strain growth, BacTiter-Glo, 24 h | inhibition, % at 20 µM;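 active = inhibition of at least 40%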;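 also: mutant grown at 25 °C; 0% = DMSO wells with yeast and 100% = wells holding no yeast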
PfHsp90 set2: growth inhibition of PfHsp90-expressing yeast, primary screen, antimalarial PfHsp90 inhibitor project, S. cerevisiae, BacTiter-Glo luminescence, single point, set 2. inhibition, % at 9.4 µM. AID 504621, 2011. BacTiter-Glo ATP, 48 h; yeast lacking PDR1 and PDR3 efflux regulators. 310,000 tested, 0.32% active;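 active = every replicate shows inhibition above about 80%, whatever the replicate mean, limit read from the data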;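 also: 0% = DMSO neutral controls and 100% = 20 µM radicicol positive controls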
tim23-1 inh: growth inhibitors of tim23-1 mutant yeast, primary screen, luminescence, uHTS; S. cerevisiae tim23-1 growth, BacTiter-Glo luminescence, 24 h; AID 463212, 2010; 330,000 tested, 1.3% active; inhibition, % at 20 µM;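 active = growth inhibition of the mutant yeast at or above 50%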;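 also: temperature-sensitive mutant grown at 25 °C; plate controls were DMSO-treated mutant yeast for no effect and medium wells lacking yeast for full effect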
NALP3 yeast inh: NALP3 inflammasome inhibitors in reconstituted yeast, primary screen, luminescence, uHTS | Yeast reconstituted NLRP3/ASC/caspase-1, beta-gal luminescence, 24 h | inhibition, % at 10 µM | 330,000 tested, 0.39% active;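 active = inhibition of 50% or more; inactive = inhibition below 50%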;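 also: plate controls were induced DMSO wells for no effect and uninduced yeast grown without galactose for full effect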
NALP3 yeast conf: NALP3 inhibitors retested in yeast, confirmation, luminescence, single concentration | shares compounds with NALP3 yeast inh | yeast expressing human NALP3 | inhibition, % at 10 µM | 1,300 tested, 81% active | AID 435006, 2010; in the data active = inhibition above about 48%
Casp1-ASC yeast: CASP1-PYCARD signaling inhibition in yeast, confirmatory test, counterassay for NLRP3 inhibitor program, one-dose. AID 488784, 2010. shares compounds with NALP3 yeast inh. 1,000 tested, 66% active. inhibition, % at 10 µM. yeast expressing Caspase-1-ASC, luminescence counter screen
NALP3 retest: NALP3 inhibitors in yeast, repeat test, confirmation, luminescence, single concentration, retest | shares compounds with NALP3 yeast inh | yeast expressing human NALP3, luminescence read-out | 1,000 tested, 53% active | inhibition, % at 10 µM
* hit, by the source's call; · = not tested or not shown. The list is not random: actives were taken first. Their share in the collection is about 3.7%. Rule as the data show it, unless noted: active = inhibition above about 50%; inactive = the rest.

SMILES	TIM10 inh	tim10-1 inh	PfHsp90 set2	tim23-1 inh	NALP3 yeast inh	NALP3 yeast conf	Casp1-ASC yeast	NALP3 retest
NCCC(=O)N1c2ccccc2Sc2ccc(Cl)cc21	6	-7	-18	5	73*	85*	78*	87*
O=C(NNC(=S)NCc1ccccc1)c1ccccc1OC(F)F	12	17	-31	22	3	·	·	·
O=C(CCn1cnc2ccccc21)N=Nc1c(O)[nH]c2ccccc12	-1	13	-2	10	1	·	·	·
c1cncc(-c2noc(-c3cccc4ccccc34)n2)c1	23	31	·	16	-11	·	·	·
Cc1ccc(NC(=O)CN2CCN(CCN=CC3=C(O)CC(C)(C)CC3=O)CC2)cc1	-6	-21	·	-16	55*	58*	36	46
COc1ccc2nc(CC(C)(C)CC(=O)O)c[n+]([O-])c2c1	-2	1	-10	8	3	·	·	·
O=c1c2cc(Cl)ccc2nc(-c2ccc([N+](=O)[O-])cc2)n1O	-2	2	2	37	65*	68*	38	58*
Cc1ccc(NC(=O)CCn2cccc2)cc1C	-8	-14	-11	13	59*	74*	43	39
CCOC(=O)C1=C(C)N(C)C(=S)NC1c1ccccc1Cl (stereo not given)	21	8	26	17	2	·	·	·
COc1ccc(-c2nc3ccccc3s2)cc1NC(C)=O	16	-2	11	13	51*	44	25	33
CCCc1ccc(C(=O)NNc2cc(Cl)ccc2Cl)cc1	18	3	-15	29	57*	54*	56*	49
O=C1c2ccccc2NC(c2ccc(-c3ccccc3F)o2)N1O (stereo not given)	10	21	·	30	22	·	·	·
Cc1ccc(SCCNC(=S)Nc2cc(C)cc(C)c2)cc1	15	-2	-12	7	55*	61*	50*	38
O=C(Nc1cc(Cl)ccc1-n1cncn1)c1ccc([N+](=O)[O-])s1	25	34	114*	47	82*	91*	·	·
Cc1ccc(NC(=S)N(CCN2CCOCC2)Cc2ccccc2F)cc1	5	25	-14	21	11	·	·	·
Cc1nn(-c2ccccc2)cc1C(=S)Nc1ccccc1	17	31	23	38	52*	63*	57*	58*
Cc1ccc(C(=O)c2coc3ccc(O)cc23)cc1	-17	-11	-24	28	65*	66*	50	47
Clc1ccc(SCc2cc(N3CCOCC3)nc(-c3ccccn3)n2)cc1	20	21	-22	3	51*	57*	55*	54*
CC1CCN(S(=O)(=O)c2cccc(-c3cn4cc(Cl)ccc4n3)c2)CC1	26	20	31	34	64*	75*	38	33
COc1ccc(NC(=O)N2CCN(S(C)(=O)=O)CC2)c(OC)c1	0	-5	7	0	0	·	·	·
O=S(=O)(NC1CC2CCC1C2)c1ccc(Br)s1 (stereo not given)	-133	-43	-20	13	50*	63*	59*	40
CNc1nc(SCc2ccc(C)cc2)nc2c1CCCC2	12	28	-27	34	97*	99*	99*	99*
COc1cc(Cl)c(C)cc1NC(=O)COC(=O)c1cnc(C)cn1	6	15	-10	19	11	·	·	·
Cc1cc(C(=O)COC(=O)c2csc3c2CCCC3)c(C)n1C	2	-10	5	12	54*	62*	33	23
COc1cc(/C=C/C(=O)OCC(=O)NC2CCS(=O)(=O)C2)ccc1O (stereo not given)	8	4	-8	1	6	·	·	·
SMILES	TIM10 inh	tim10-1 inh	PfHsp90 set2	tim23-1 inh	NALP3 yeast inh	NALP3 yeast conf	Casp1-ASC yeast	NALP3 retest
CCN1CCN(c2ccc(S(=O)(=O)N3CCCCC3)cc2NC(=O)c2cccc(C(F)(F)F)c2)CC1	9	0	16	11	15	·	·	·
CC1(C)C2CC=C(/C=N/NC(=O)c3ccccc3Br)C1C2 (stereo not given)	8	20	-2	7	7	·	·	·
C=CCOc1ccc(C=Nc2ccc(Cl)cc2)c(O)c1	-5	4	1	3	0	·	·	·
CC(C)c1ccc(N=c2c([N+](=O)[O-])nn(-c3ccc4c(c3)OCCO4)n2O)cc1	24	22	3	30	-28	·	·	·
Cc1cccnc1Nc1nc(-c2ccc(F)cc2)cs1	37	20	13	47	1	·	·	·
O=C(NCCc1c[nH]c2ccccc12)c1ccco1	-4	-16	-13	-13	10	·	·	·
CSc1ccccc1NC(=O)CN(C)CC(=O)Nc1ccccc1F	-2	12	-12	9	1	·	·	·
CCCCN1C(=O)/C(=C/C=C2\SCCN2C)SC1=S	9	21	14	33	58*	48	64*	65*
CC(=O)OCC(=O)[C@H]1CC[C@H]2[C@@H]3CC=C4C[C@@H](O)CC[C@]4(C)[C@H]3CC[C@]12C	14	8	47	26	65*	77*	56*	48
O=C(CSCc1c(Cl)cccc1Cl)Nc1ccc2c(c1)OCCO2	24	27	-35	49	20	·	·	·
CC1(C)C[C@H](O)[C@@]23C[C@@H](OC2=O)[C@]2(C)C(=CCC4[C@@]5(C)CC[C@H](O)C(C)(C)C5CC[C@]42C)[C@@H]3C1 (stereo not given in full)	4	8	·	11	51*	68*	41	41
CCOC(=O)c1ccc(NC(=S)N2CCC(O)CC2)cc1	8	6	26	0	16	·	·	·
CC(=O)NC(=S)Nc1sc2c(c1C#N)CCCCC2	·	·	-78	·	·	·	·	·
Cc1ccc(C)c(NC(=O)c2cc3ccccc3o2)c1	-14	25	-3	31	55*	44	52*	41
